The supplement of paper PMC12494721
Structures can show the parent of a compound that is named as a salt.

How the values were obtained:
Conditions in all cases: 20 µM; incubation time: 27 h, anaerobic, 37 °C;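 for the amine columns active = adjusted P below 0.05 in both replicates with a change the same way and a mean fold change under 0.8 or over 1.25; inactive = the rest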
[1] = system: Clostridium sporogenes DSM 1664; assay: growth (OD595) fold change vs plate DMSO controls (fold change (ratio)); higher = more growth
Method in brief: (§1)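 Shaken 96-well cultures in mGAM, grown anaerobically for 27 h at 37 °C, were read at 595 nm. OD came from blank-subtracted readings, corrected for background with 20 µM compound solutions in water and scaled by a calibration factor of 5. Growth is the fold change versus the plate's median DMSO control. Values average 2 biological replicates, and any fold change above 1.5 is NA.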

Escherichia coli IAI1 [2] = assay: as above
Method in brief: as §1

[3] = system: Klebsiella aerogenes DSM 30053; assay: as above
Method in brief: as §1

[4] = system: Ruminococcus gnavus DSM 108212; assay: as above
Method in brief: as §1

[5] = system: Klebsiella aerogenes DSM 30053; assay: fold change of Histamine concentration vs plate DMSO controls (fold change (ratio)); higher = more amine produced, active = hit call of the paper (significant change in both replicates, either direction)
Method in brief: (§2)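 Each value is the fold change relative to DMSO-only wells on the same plate. Four gut bacterial strains were grown anaerobically in mGAM at 37 °C for 27 h in 80 µL wells, starting at OD 0.1 before a 1:1 dilution, with compounds at 20 µM final (sweeteners 50 µM). Whole cultures were extracted with cold acetonitrile/methanol containing 0.1% formic acid, centrifuged, and amines were quantified by LC–triple-quadrupole MS (dynamic MRM) against external calibration curves with within-batch drift correction. Values are means of 2 biological replicates.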

[6] = system: Clostridium sporogenes DSM 1664; assay: fold change of Tryptamine concentration vs plate DMSO controls (fold change (ratio)); higher = more amine produced, active = hit call of the paper (significant change in both replicates, either direction)
Method in brief: as §2

[7] = system: Ruminococcus gnavus DSM 108212; assay: as above
Method in brief: as §2

Escherichia coli IAI1 [8] = assay: fold change of Putrescine concentration vs plate DMSO controls (fold change (ratio)); higher = more amine produced, active = hit call of the paper (significant change in both replicates, either direction)
Method in brief: as §2

[9] = system: Klebsiella aerogenes DSM 30053; assay: as above
Method in brief: as §2

Escherichia coli IAI1 [10] = assay: fold change of Cadaverine concentration vs plate DMSO controls (fold change (ratio)); higher = more amine produced, active = hit call of the paper (significant change in both replicates, either direction)
Method in brief: as §2

[11] = system: Klebsiella aerogenes DSM 30053; assay: as above
Method in brief: as §2

[12] = system: Ruminococcus gnavus DSM 108212; assay: fold change of 2-Phenylethylamine concentration vs plate DMSO controls (fold change (ratio)); higher = more amine produced, active = hit call of the paper (significant change in both replicates, either direction)
Method in brief: as §2

Row | Structure (SMILES) | growth [1] | growth (Escherichia coli IAI1 [2]) | growth [3] | growth [4] | fold change of Histamine concentration [5] | fold change of Tryptamine concentration [6] | fold change of Tryptamine concentration [7] | fold change of Putrescine concentration (Escherichia coli IAI1 [8]) | fold change of Putrescine concentration [9] | fold change of Cadaverine concentration (Escherichia coli IAI1 [10]) | fold change of Cadaverine concentration [11] | fold change of 2-Phenylethylamine concentration [12]
1 | Cc1cc(C)c(C2=C(OC(=O)CC(C)(C)C)C3(CCCC3)OC2=O)c(C)c1 | 0.884 | 1.02 | 1.01 | 0.937 | 1 (inactive) | 0.972 (inactive) | 1.01 (inactive) | 1.01 (inactive) | 1.02 (inactive) | 0.983 (inactive) | 0.999 (inactive) | 1.01 (inactive)
2 | CC(C)(C)C(O)(CCc1ccc(Cl)cc1)Cn1cncn1 (stereo unspecified) | 0.978 | 1.03 | 1.01 | 1.02 | 0.981 (inactive) | 1.24 (inactive) | 1.07 (inactive) | 0.998 (inactive) | 1.03 (inactive) | 1.01 (inactive) | 1.03 (inactive) | 1.15 (inactive)
3 | Fc1ccc(C(OCCN2CCN(CCCc3ccccc3)CC2)c2ccc(F)cc2)cc1 | 1.09 | 1 | 1 | 0.845 | 0.974 (inactive) | 0.97 (inactive) | 0.638 (active) | 1.01 (inactive) | 0.993 (inactive) | 0.998 (inactive) | 1 (inactive) | 0.771 (active)
4 | COc1ccc(CN2CCNCC2)c(OC)c1OC [Trimetazidine dihydrochloride] | 0.945 | 0.975 | 0.973 | 1.15 | 1.12 (inactive) | 1.05 (inactive) | 1.03 (inactive) | 0.973 (inactive) | 1.02 (inactive) | 1.01 (inactive) | 0.971 (inactive) | 1.03 (inactive)
5 | C[C@]12CCC(=O)C(O)=C1CC[C@@H]1[C@@H]2CC[C@]2(C)C(=O)CC[C@@H]12 [Formestane] | 1.03 | 0.965 | 0.974 | 1.13 | 1.05 (inactive) | 0.968 (inactive) | 1 (inactive) | 1.02 (inactive) | 1.01 (inactive) | 1.01 (inactive) | 0.981 (inactive) | 1.03 (inactive)
6 | O=C(O)C(F)(F)C(F)(F)C(F)(F)C(F)(F)C(F)(F)C(F)(F)C(F)(F)C(F)(F)F [PFNA (Perfluorononanoic acid)] | 1.04 | 1 | 1.01 | 1.05 | 1.01 (inactive) | 0.955 (inactive) | 0.968 (inactive) | 1.01 (inactive) | 0.994 (inactive) | 1.03 (inactive) | 0.982 (inactive) | 0.915 (inactive)
7 | Fc1ccc(Oc2ccnc3cc(Cl)cc(Cl)c23)cc1 | 1.06 | 1.01 | 1.02 | 1.04 | 1.02 (inactive) | 1.01 (inactive) | 0.957 (inactive) | 1.05 (inactive) | 1.02 (inactive) | 0.961 (inactive) | 1 (inactive) | 0.915 (inactive)
8 | CCOCN(C(=O)CCl)c1c(C)cccc1CC | 0.867 | 1.01 | 0.997 | 1.08 | 1.01 (inactive) | 1.06 (inactive) | 1.01 (inactive) | 0.901 (inactive) | 0.941 (inactive) | 0.88 (inactive) | 1 (inactive) | 1.02 (inactive)
9 | CN1C(=O)COc2c(C(=O)NC3CN4CCC3CC4)cc(Cl)cc21 (stereo unspecified) [Azasetron hydrochloride] | 0.734 | 0.55 | 0.585 | 0.0388 | 1.03 (inactive) | 0.992 (inactive) | 1.02 (inactive) | 0.507 (inactive) | 0.996 (inactive) | 0.512 (inactive) | 0.982 (inactive) | 0.986 (inactive)
10 | CCCN(CCOc1c(Cl)cc(Cl)cc1Cl)C(=O)n1ccnc1 | 1.07 | 0.976 | 1.01 | 0.951 | 1.02 (inactive) | 1.05 (inactive) | 1.02 (inactive) | 1 (inactive) | 1.01 (inactive) | 1.02 (inactive) | 0.998 (inactive) | 1.04 (inactive)
11 | CNC(=O)Oc1ccc2c(c1)[C@]1(C)CCN(C)[C@@H]1N2C [Eserine hemisulfate salt] | 1.02 | 1.06 | 0.988 | 1.05 | 1.04 (inactive) | 1.02 (inactive) | 1.03 (inactive) | 1.06 (inactive) | 0.996 (inactive) | 0.999 (inactive) | 0.975 (inactive) | 1.05 (inactive)
12 | c1ccc2c(c1)ccc1c3ccccc3sc21 [Benzo[b]naphtho[2,1-d]thiophene] | 0.989 | 0.988 | 1.11 | 1.07 | 1.02 (inactive) | 0.962 (inactive) | 1.01 (inactive) | 1.01 (inactive) | 1.03 (inactive) | 0.992 (inactive) | 1.01 (inactive) | 0.99 (inactive)
13 | CC(Oc1ccc(Oc2ncc(C(F)(F)F)cc2Cl)cc1)C(=O)O (stereo unspecified) | 1.02 | 1.03 | 1.01 | 0.977 | 0.989 (inactive) | 0.943 (inactive) | 0.974 (inactive) | 1.05 (inactive) | 0.988 (inactive) | 1.04 (inactive) | 0.981 (inactive) | 0.982 (inactive)
